Experimental findings from PubChem BioAssay (NCI) are described below.

Compounds without any hit were thinned out: in the full panel of roughly 83,000, 20% have a hit.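 The endpoint reported here, percent growth, reads 100 for growth as untreated, 0 for no net growth and -100 for all cells dead.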 A number with no mark means an inactive call. Active and inactive are the calls of the source. Rule for the calls: active = growth percent below 10; inactive = the rest.

What all share (test): NCI-60 one-dose screen, 48 h (100 = growth as untreated, 0 = no growth, -100 = all killed)
One assay deals with HT29 colon. As to conditions: 10 µM unless noted.
The next assay relates to SNB-19 CNS. As to conditions: 10 µM unless noted.
The next assay has as its system U251 CNS. As to conditions: 10 µM unless noted.
The test system of another assay is PC-3 prostate. Conditions: 10 µM unless noted.
Another assay relates to SK-MEL-5 melanoma. As to conditions: 10 µM unless noted.
Another assay relates to UACC-62 melanoma. As to conditions: 10 µM unless noted.
A further assay concerns LOX IMVI melanoma. As to conditions: 10 µM unless noted.
In the next assay the test system is SK-MEL-28 melanoma. Conditions: 10 µM unless noted.
Another assay has as its system SK-MEL-2 melanoma. As to conditions: 10 µM unless noted.
A further assay concerns SN12C renal. As to conditions: 10 µM unless noted.
A further assay has as its system UO-31 renal. Conditions: 10 µM unless noted.
The test system of a further assay is TK-10 renal. Conditions: 10 µM unless noted.
The next assay concerns CAKI-1 renal. As to conditions: 10 µM unless noted.
The subject of another assay is A498 renal. As to conditions: 10 µM unless noted.
In a further assay the test system is CCRF-CEM leukemia. As to conditions: 10 µM unless noted.
A further assay has as its system MOLT-4 leukemia. As to conditions: 10 µM unless noted.
The subject of the next assay is SNB-75 CNS. As to conditions: 10 µM.
For a further assay, the system named is ACHN renal. As to conditions: 10 µM unless noted.
For another assay, the system named is EKVX NSCLC. As to conditions: 10 µM unless noted.
Another assay has as its system HCT-15 colon. As to conditions: 10 µM unless noted.

On to `COc1ccc(-c2c(N)n[nH]c2-c2cc(OC)c3c(c2)OCCO3)cc1`, for which the growth with HT29 colon was 29.7%; in the assay on SNB-19 CNS it was 84.9%; with U251 CNS, 77.6%; in the assay with PC-3 prostate it was 66.9%; with SK-MEL-5 melanoma, 69.8%; in the assay with UACC-62 melanoma, 71%. For the same compound, the growth with LOX IMVI melanoma is 69.8%; in the assay with SK-MEL-28 melanoma, 80.7%; in the assay on SK-MEL-2 melanoma, 64.8%; with SN12C renal it was 88.7%; in the assay with UO-31 renal, 92%; in the assay on TK-10 renal, 71.3%. In addition, the growth is 70.3% in the assay with CAKI-1 renal, 71.4% in the assay with A498 renal, 73.7% in the assay with CCRF-CEM leukemia and 61.3% with MOLT-4 leukemia.

`CC1(C)C(=O)/C(=C\c2ccc(C(F)(F)F)cc2)C[C@]2(C)[C@H]3CC[C@@H]4[C@H]5[C@H](C(=O)/C=C/c6ccc(C(F)(F)F)cc6)CC[C@]5(CO)CC[C@@]4(C)[C@]3(C)CC[C@@H]12`: the growth in the assay on HT29 colon is 104%; in the assay on SNB-75 CNS it was 83.7%; with SNB-19 CNS, 92.6%; with U251 CNS it was 92.8%; in the assay with PC-3 prostate it was 84%; with SK-MEL-5 melanoma it was 94.1%. Further, the growth in the assay with UACC-62 melanoma was 84.3%; with SK-MEL-28 melanoma, 110%; with SK-MEL-2 melanoma it was 105%; in the assay with SN12C renal it was 91.8%; in the assay on UO-31 renal, 66.6%; with TK-10 renal it was 126%. Moreover, the growth is 91.9% with ACHN renal; 56.2% in the assay on CAKI-1 renal; 93.7% in the assay with A498 renal; 90.5% with CCRF-CEM leukemia; 82.5% in the assay with MOLT-4 leukemia.

For `O=C(/C=C/c1ccccc1)c1cccc(O)c1`, the growth in the assay with HT29 colon is 32.3%; in the assay with U251 CNS, 61.9%; in the assay with PC-3 prostate, 103%; with SK-MEL-5 melanoma it was 107%; with LOX IMVI melanoma, 81.7%; with SK-MEL-28 melanoma, 104%. For the same compound, the growth in the assay on SK-MEL-2 melanoma was 115%; with EKVX NSCLC, 108%; with UO-31 renal, 72.6%; in the assay with TK-10 renal, 109%; in the assay on CAKI-1 renal, 93.6%; in the assay with A498 renal, 114%. The growth with MOLT-4 leukemia was 86.7%.

Turning to `O=C1C2(c3ccccc3)C(c3ccccc3)=C(c3ccccc3)C1(c1ccccc1)C1CC=CC12` (centres undefined), the growth was 81.8% with HT29 colon; 85.5% with SNB-19 CNS; 89.4% in the assay with U251 CNS; 48.8% with PC-3 prostate; 85.8% with SK-MEL-5 melanoma; 78.3% in the assay with UACC-62 melanoma. Moreover, the growth is 85% in the assay on LOX IMVI melanoma; 82.6% with SK-MEL-2 melanoma; 86.1% with SN12C renal; 61.6% with UO-31 renal; 118% with TK-10 renal; 86.7% in the assay with ACHN renal. The growth in the assay on CAKI-1 renal is 52.6%; in the assay on A498 renal, 89.2%; in the assay on CCRF-CEM leukemia it was 84.2%; in the assay with MOLT-4 leukemia it was 84.4%.

As for `Nc1nc(=O)c2ccccc2s1`, the growth in the assay on HCT-15 colon was 101%; in the assay with U251 CNS it was 111%; in the assay on PC-3 prostate it was 99.4%; in the assay on SK-MEL-5 melanoma, 116%; in the assay on UACC-62 melanoma it was 97.2%; in the assay on LOX IMVI melanoma, 104%. In addition, the growth with SK-MEL-2 melanoma was 104%; in the assay with EKVX NSCLC, 111%; in the assay on SN12C renal it was 98.9%; in the assay on UO-31 renal it was 78.3%; with TK-10 renal, 114%; in the assay on ACHN renal it was 99.4%. In addition, the growth in the assay with CAKI-1 renal is 101%; in the assay with A498 renal, 131%; in the assay on CCRF-CEM leukemia, 92.2%; in the assay on MOLT-4 leukemia, 103%.

Take `COc1ccc(/C(C#N)=C/c2cc(OC)c(OC)c(OC)c2)cc1`: the growth in the assay on HCT-15 colon is 31.1%; in the assay on U251 CNS, 34.4%; in the assay with PC-3 prostate, 43.1%; with SK-MEL-5 melanoma it was 14.8%; in the assay with UACC-62 melanoma, 39%; with LOX IMVI melanoma it was 50.3%. The growth in the assay with SK-MEL-28 melanoma is 52.1%; in the assay on SN12C renal, 58.4%; in the assay on UO-31 renal, 55%; in the assay on TK-10 renal it was 68.3%; with ACHN renal it was 49.4%; in the assay with CAKI-1 renal, 50%. Besides, the growth is 33.6% in the assay with A498 renal, 26.8% in the assay on CCRF-CEM leukemia and 32.3% in the assay with MOLT-4 leukemia.

For `COC(=O)c1cc(=O)nc(N/N=C/c2ccco2)s1`, the growth is 106% in the assay with HT29 colon; 96.2% in the assay on SNB-75 CNS; 105% in the assay on SNB-19 CNS; 104% in the assay on U251 CNS; 95.7% in the assay on PC-3 prostate; 99.6% in the assay with SK-MEL-5 melanoma. Moreover, the growth with UACC-62 melanoma was 106%; in the assay on LOX IMVI melanoma, 101%; in the assay on SK-MEL-28 melanoma it was 104%; in the assay with SK-MEL-2 melanoma it was 117%; in the assay on SN12C renal, 102%; in the assay on UO-31 renal, 87.5%. In addition, the growth in the assay on TK-10 renal was 118%; in the assay with CAKI-1 renal, 105%; with A498 renal, 99.5%; with CCRF-CEM leukemia it was 95.6%; in the assay with MOLT-4 leukemia it was 94.9%.

Take `OCc1ncc(-c2ccccc2)s1`: the growth with HT29 colon was 102%; with SNB-75 CNS, 78.8%; with SNB-19 CNS it was 98.5%; with PC-3 prostate, 89.4%; in the assay on SK-MEL-5 melanoma it was 105%; in the assay on UACC-62 melanoma, 106%. The growth in the assay on SK-MEL-28 melanoma is 132%; with SK-MEL-2 melanoma, 113%; in the assay with EKVX NSCLC it was 87.8%; in the assay with SN12C renal, 121%; in the assay on UO-31 renal, 97.9%; in the assay on TK-10 renal, 110%. For the same compound, the growth with CAKI-1 renal was 81.8%; in the assay on A498 renal it was 116%; in the assay with CCRF-CEM leukemia, 90.6%; in the assay with MOLT-4 leukemia, 110%.

As for `Cc1cccc(/C=N/Nc2cc(C)c3cccc(C)c3n2)n1`, the growth in the assay on HT29 colon is 84.9%; in the assay with SNB-19 CNS, 92.7%; with U251 CNS it was 78.6%; in the assay with PC-3 prostate it was 51.6%; in the assay on SK-MEL-5 melanoma, 66.2%; in the assay with UACC-62 melanoma, 87.1%. Also, the growth in the assay with SN12C renal was 94.6%; in the assay with UO-31 renal, 76.5%; with TK-10 renal it was 111%; in the assay with ACHN renal it was 92.1%; in the assay with CAKI-1 renal, 98.3%; in the assay with A498 renal, 97.7%. The values for the growth with CCRF-CEM leukemia and with MOLT-4 leukemia were 74% and 67.9%, respectively.

On to `COc1cc(NCCCCCN)c2ncccc2c1`, for which the growth was 118% in the assay with HT29 colon; 107% with U251 CNS; 108% in the assay on PC-3 prostate; 111% in the assay with SK-MEL-5 melanoma; 103% in the assay on LOX IMVI melanoma; 114% in the assay on SK-MEL-28 melanoma. Also, the growth is 126% with SK-MEL-2 melanoma; 113% in the assay on EKVX NSCLC; 86.9% with UO-31 renal; 119% in the assay with TK-10 renal; 96.7% in the assay with CAKI-1 renal; 116% in the assay on A498 renal. In addition, the growth in the assay on CCRF-CEM leukemia was -24% (active); in the assay with MOLT-4 leukemia it was 88.3%.

As to `COc1ccc(-c2cnnn2-c2nonc2-n2cccc2)cc1OC`, the growth in the assay with HT29 colon was 12.3%; in the assay on SNB-19 CNS, 84.2%; with U251 CNS, 56.8%; in the assay with PC-3 prostate it was 61.2%; in the assay with SK-MEL-5 melanoma it was 55.6%; in the assay with UACC-62 melanoma, 54.1%. In addition, the growth in the assay with LOX IMVI melanoma was 44.2%; in the assay with SK-MEL-28 melanoma it was 67.8%; with SK-MEL-2 melanoma, 38%; with SN12C renal it was 68.5%; in the assay on UO-31 renal, 72.2%; with TK-10 renal, 69.6%. In addition, the growth was 42.9% in the assay with CAKI-1 renal, 56.3% in the assay on A498 renal, 54.7% with CCRF-CEM leukemia and 18.1% with MOLT-4 leukemia.

For `Fc1ccccc1-c1nc(-c2nc3cc(Cl)c(Cl)cc3[nH]2)c2ccccn12`, the growth in the assay on HT29 colon is 70.8%; in the assay with SNB-75 CNS, 38.1%; in the assay on SNB-19 CNS, 93.1%; in the assay on U251 CNS, 95%; in the assay on PC-3 prostate, 62.2%; with SK-MEL-5 melanoma, 79.4%. In addition, the growth in the assay on UACC-62 melanoma was 83.1%; with LOX IMVI melanoma, 79.9%; in the assay with SK-MEL-28 melanoma, 83.9%; in the assay with SK-MEL-2 melanoma, 81.5%; in the assay with SN12C renal it was 70.7%; with UO-31 renal it was 62.6%. Moreover, the growth with A498 renal was 104%; with CCRF-CEM leukemia it was 81.9%; in the assay with MOLT-4 leukemia it was 67.1%.

Regarding `C=C(C)[C@@H]1CC[C@]2(C(=O)N3CCNCC3)CC[C@]3(C)[C@H](CC[C@@H]4[C@@]5(C)C/C(=C/c6ccncc6)C(=O)C(C)(C)[C@@H]5CC[C@]43C)[C@@H]12`, the growth is 109% in the assay with HT29 colon; 99.5% in the assay with SNB-19 CNS; 101% with U251 CNS; 94.4% in the assay on PC-3 prostate; 99.6% in the assay on SK-MEL-5 melanoma; 103% in the assay with UACC-62 melanoma. Moreover, the growth is 97.2% in the assay on LOX IMVI melanoma; 107% in the assay with SK-MEL-2 melanoma; 106% in the assay with SN12C renal; 90.3% with UO-31 renal; 103% in the assay on ACHN renal; 95.6% in the assay on CAKI-1 renal. Moreover, the growth in the assay with CCRF-CEM leukemia was 101%; with MOLT-4 leukemia, 95.6%.
